Screening data: PubChem, National Center for Advancing Translational Sciences (NCATS)
Sampled rows, rich in hits. Any-hit rate of the full collection: about 10%.
BAZ2B block = BAZ2B (human) inhibition; Q9UIF8; Potency, µM (doses to about 114 µM), usual class: inhibitors; AlphaScreen BAZ2B-H3K14Ac peptide displacement; hit rate 4.4% among 360,000; note: nearly all actives have a fitted effect of over 60% in size
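Compounds, titrated to a top concentration of 110 uM, were incubated 30 min at room temperature with preformed BAZ2B/acetyl-K14 H3 peptide complex (50 nM each). Proximity signal was measured by AlphaScreen after 20 min with beads.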
JMJD2A Tudor = blocks the human JMJD2A Tudor domain; O75164; AlphaScreen JMJD2A-Tudor / H3K4me3 peptide binding; Potency, µM (titrated, usually from 114 µM), actives largely listed as inhibitors; hit rate 4.4% among 390,000; AID 504339; note: nearly all actives have a fitted effect of over 50% in size
HP1b binding inh = inhibitors of HP1-beta chromodomain binding to methylated histone tails | Potency, µM (highest dose often 114 µM), actives largely listed as inhibitors | P83916 | AlphaScreen HP1-beta / biotin-H3K9me3 peptide binding | hit rate 0.56% among 390,000; note: nearly all actives have a fitted effect of over 70% in size
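AlphaScreen: HP1-beta (50 nM) preformed 30 min with biotin-H3(1-18)K9me3 peptide (50 nM) in PBS pH 7.4, 0.01% Tween-20. Compound added for 30 min at RT, then streptavidin donor/nickel chelate acceptor beads (10 ug/mL) for 30 min.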
G9a block = inhibitors of human histone lysine methyltransferase G9a. Q96KQ7. G9a H3K9 monomethylation, AlphaScreen, 2 h. Potency, µM (doses to about 102 µM), most hits filed as inhibitors. hit rate 8.8% among 350,000; note: nearly all actives have a fitted effect of over 75% in size
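Methyltransferase reactions run at room temperature for 2 h (20 nM enzyme, 500 nM biotin-H3K9 peptide, 20 uM SAM) after a 15 min compound preincubation; product detected by AlphaScreen beads and anti-H3K9me1 antibody.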
CtBP-E1A inh = blocks the CtBP interaction with E1A | AID 651724 | activity change, % (concentration not given with the values) | AlphaScreen GST-E1A/His-CtBP binding, 1536-well; hits give low values | hit rate 0.49% among 340,000; in the data active = activity change below about -65%; inconclusive = mostly about -30% to -63%
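Homogeneous bead-based format: GST-tagged E1A captured on glutathione donor beads, His-tagged CtBP on nickel acceptor beads; compounds precede bead addition by 2 h at 37 °C.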
Six1-Eya2 inh = Six1/Eya2 interaction inhibition; hit rate 0.56% among 360,000; Q15475+O00167; AID 651725; activity change, % (test concentration not listed); AlphaScreen GST-Six1/His-Eya2 binding, biochemical; hits give low values; in the data active = activity change below about -65%; inconclusive = mostly about -30% to -63%
Target sequence (O00167 whole entry, looked up): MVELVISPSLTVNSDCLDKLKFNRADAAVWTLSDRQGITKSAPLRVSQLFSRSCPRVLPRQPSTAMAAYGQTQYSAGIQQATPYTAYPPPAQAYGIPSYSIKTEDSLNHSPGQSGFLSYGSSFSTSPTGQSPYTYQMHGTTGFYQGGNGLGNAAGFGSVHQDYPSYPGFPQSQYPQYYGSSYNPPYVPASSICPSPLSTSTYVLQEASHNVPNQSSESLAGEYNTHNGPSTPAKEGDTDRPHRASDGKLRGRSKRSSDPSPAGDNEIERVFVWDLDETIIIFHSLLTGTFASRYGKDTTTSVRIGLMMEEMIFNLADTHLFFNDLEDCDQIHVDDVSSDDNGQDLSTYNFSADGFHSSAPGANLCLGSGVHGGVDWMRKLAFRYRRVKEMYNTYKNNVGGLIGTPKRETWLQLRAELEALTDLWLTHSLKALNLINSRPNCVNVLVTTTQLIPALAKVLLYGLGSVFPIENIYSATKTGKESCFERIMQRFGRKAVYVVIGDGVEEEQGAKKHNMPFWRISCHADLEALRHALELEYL
Target sequence (Q15475 whole entry, looked up): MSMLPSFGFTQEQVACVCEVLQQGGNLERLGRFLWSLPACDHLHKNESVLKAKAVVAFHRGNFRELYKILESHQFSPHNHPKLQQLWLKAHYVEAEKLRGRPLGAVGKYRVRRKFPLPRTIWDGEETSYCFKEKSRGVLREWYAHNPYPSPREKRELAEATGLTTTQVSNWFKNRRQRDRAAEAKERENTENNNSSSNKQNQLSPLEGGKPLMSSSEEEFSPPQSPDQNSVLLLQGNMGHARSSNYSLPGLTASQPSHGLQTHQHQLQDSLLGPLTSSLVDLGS
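Homogeneous AlphaScreen proximity assay pairing GST-Six1 with His-tagged Eya2 (added as 5X mix: 250 nM and 500 nM) in 50 mM Tris pH 8.0, 300 mM NaCl, 1 mM TCEP. Glutathione donor and nickel acceptor beads; 1 h, 37 °C, dark.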
A number is an active result; n = inactive; u = inconclusive; x = not tested or not shown; ! = not confirmed by another sample; [ ] = remark or other dose. Unless noted, calls come from the whole dose curve; as a rule, active = well fitted inhibition curve with a large enough effect; inconclusive = small, poorly fitted or top-dose-only effect; inactive = no such curve, though single readings can be large or run the other way.

SMILES	BAZ2B block	JMJD2A Tudor	HP1b binding inh	G9a block	CtBP-E1A inh	Six1-Eya2 inh
C=CCC1CCCC(=O)N2CC[C@H](O)C12 (some centres not stated)	n	n	n	79µM!	n	n
Cc1ccc2c(c1)c(C1=NC(=S)NC1=O)c(O)n2C	n	n	n	40µM	n	n
Cc1ccc(NC(=O)CSc2nccn2Cc2ccc3c(c2)OCO3)c(C)c1	u	u	n	u	x	x
CC(=O)c1ccc(OCc2cn(CC(=O)c3ccc(O)cc3)nn2)cc1	x	u	n	x	n	n
Cc1cc(Cl)ccc1NC(=O)C1CCN(S(=O)(=O)c2ccc3[nH]c(=O)ccc3c2)CC1	n	n	n	n	x	x
CCN(CC)CCn1c(NCc2ccc(C)o2)nc2ccccc21	u	u	n	50µM	n	n
c1ccc(C(c2cccs2)c2c[nH]c3ccccc23)cc1 (configuration not stated)	n	n	n	u	x	x
O=C(COC(=O)c1ccccc1Nc1cccc(C(F)(F)F)c1)NCc1ccco1	44.7µM	56.2µM	u	28.2µM	n	n
Cc1ccc(CNC(=O)CC2Oc3ccccc3NC2=O)cc1 (configuration not stated)	n	n	n	n	x	x
CN(CC(=O)Nc1ccc(Cl)cc1)CC(=O)Nc1cccc(Br)c1	n	n	n	45µM	n	n
CCN(CC)CCCNC(=O)C(C)Sc1nc(-c2ccccc2)cc(C(F)(F)F)n1 (configuration not stated)	n	n	n	x	x	n
COCCCNC(=S)NNC(=S)Nc1ccc(OC)cc1	n	1.78µM	u	x	x	n
Cc1oc(-c2ccccc2F)nc1CS(=O)(=O)CC(=O)N1CCOCC1	n	n	n	n	n	n
Cc1ccc(NC2Nc3cc(C)nn3S2)c(C)c1 (configuration not stated)	n	u	n	1.1µM	n	n
O=C(O)CCCC(=O)Nc1ccc(N2CCCC2)cc1	n	u	n	40µM	n	n
O=S(=O)(c1ccc(F)cc1)N1CCC(Oc2cccc(C(F)(F)F)c2)CC1	n	n	n	n	x	x
c1ccc(Nc2nc(CSc3ncn[nH]3)cs2)cc1	n	n	n	22µM	n	n
O=C(NCCc1cccs1)c1ccc(Cn2c(SCc3ccc(F)cc3)nc3cccnc32)cc1	n	n	n	n	x	x
CCOc1cc(C(=O)NCc2ccc(C)cc2)ccc1OCC(=O)N1CCOCC1	x	n	n	n	n	n
CCOc1ccc(S(=O)(=O)Nc2cccc(C(=O)N3CC(C)OC(C)C3)c2)cc1 (configuration not stated)	n	n	n	n	n	n
COC(=O)c1ccccc1NC(=S)NC(=O)c1ccc2c(c1)OCO2	n	n	n	40µM	n	u
CCOc1ccc(OCCCC(=O)N(C)CC(=O)Nc2ccc(N3CCOCC3)cc2)cc1	n	n	n	35µM	n	n
O=C(CCCn1c(=O)c2cccn2c2ccccc21)NCc1ccccc1Br	n	n	n	n	x	x
CCN(CC)N=Nc1ccc(C(=O)O)cc1	n	n	n	2µM	n	n
Cc1ccc2[nH]c3c(c2c1)CCCC3NCCO (configuration not stated)	u	u	n	50µM	n	n
SMILES	BAZ2B block	JMJD2A Tudor	HP1b binding inh	G9a block	CtBP-E1A inh	Six1-Eya2 inh
COc1ccc2c(Sc3ccccc3)c(C(=O)NCCN(C)C)[nH]c2c1	n	n	n	u	x	x
N#Cc1ccc(CSc2nnc(Nc3ccccc3)s2)cc1	n	n	n	n	n	n
CCc1ccccc1Nc1cc(C(=O)NCCc2ccccc2)c2ccccc2n1	x	n	n	n	x	x
CCN1CCSc2ccc(C(=O)Nc3ccc(NC(C)=O)cc3)cc21	n	n	n	50µM	n	n
O=C1c2cccc3cccc(c23)C(=O)N1/N=C/c1ccc(O)cc1O	n	n	n	n	n	n
Cn1c2ccccc2c2nnc(SCCN3CCOCC3)nc21	n	n	n	50.1µM	n	n
CCOc1cccc2sc(N(CCN(C)C)C(=O)/C=C/c3cccs3)nc12	u	45µM	n	n	n	n
Cc1cccc(N2CCN(C(=O)c3cnn(-c4ccc(F)cc4F)c3C3CCN(C(=O)OC(C)(C)C)CC3)CC2)c1C	n	n	n	n	x	x
CCCCOc1cccc(NC(=O)c2cccc(C(=O)Nc3cccc(OCCCC)c3)c2)c1	n	n	n	n	x	x
O=C(NCc1cccs1)C(Cc1ccccc1)n1cccc1 (configuration not stated)	n	n	n	45µM	n	n
O=C1C(=O)N(c2ccccn2)C(c2cccc(F)c2)/C1=C(/O)c1ccccc1 (configuration not stated)	n	n	n	n	x	n
CCCC(CCC)c1nc2ccncc2[nH]1	u	u	u	50µM	n	n
Cc1ccc(Cl)cc1NC(=O)C1CCN(S(=O)(=O)c2cccc3nonc23)CC1	n	n	n	n	x	x
Cc1ccc2[nH]c(=O)c3cc(C(=O)N(C)c4ccc(Br)cc4)sc3c2c1	n	n	n	n	x	x
Fc1ccc(CSc2ccc(-c3ccco3)nn2)cc1	n	n	n	n	n	n
COc1ccc(-n2cc(CNCCc3ncc(C)[nH]3)c(-c3ccccc3Cl)n2)cc1	u	n	n	35µM	n	n
CCOC(=O)C1=C(O)/C(=C/c2cc(OC)c(O)c(OC)c2)SC1=Nc1ccc(OC)cc1	n	n	n	8.9µM	x	n
CCc1cccc(CC)c1NC(=O)CN1CCN(S(=O)(=O)c2ccccc2)CC1	n	n	n	45µM	n	n
COCCCNC(=S)N/N=C/c1ccc(O)cc1O	6.31µM	50.1µM	n	n	-93.3	-90.3
Cc1[nH]c2ccccc2c1/C=N/Nc1nncn1N	50µM	n	n	35µM	n	n
Cc1cccc(-c2noc(-c3ccc(NCC4CCCO4)c([N+](=O)[O-])c3)n2)c1 (configuration not stated)	n	n	n	n	x	x
O=C(NCCOCCO)C(=O)Nc1c2c(nn1-c1ccc(F)cc1)CSC2	n	n	n	12.6µM	x	x
Cc1c(C(=O)NCc2ccc(OC(C)C)cc2)sc2ncnc(N(C)C3CCCCC3)c12	n	n	n	n	x	x
O=C(COC(=O)C1(c2ccccc2F)CCCC1)N1CCN(C(=O)c2ccco2)CC1	n	n	n	50.1µM	n	n
